In the library only some 12% were active in any assay of this set; here they are far more common.
BAZ2B block: blocks human BAZ2B; Q9UIF8; Potency, µM (titrated, usually from 114 µM), for inactives: top-dose activity change, negative = inhibition, usual class: inhibitors; 360,000 tested, 4.4% active; AlphaScreen BAZ2B-H3K14Ac peptide displacement; AID 504333; also: % is scaled to controls: 0 for no effect and ±100 for the full control effect; nearly all actives have a fitted effect of over 60% in size
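Inhibition is scored as reduced AlphaScreen emission. The BAZ2B/b-H3(5-23)K14Ac complex (50 nM each) in PBS pH 7.4, 0.01% Tween-20 meets compound (up to 110 uM) for 30 min at RT before bead addition.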
TDP1 block: blocks human tyrosyl-DNA phosphodiesterase 1; Potency, µM (top dose mostly 130 µM), for the others: at the highest dose activity change, negative = inhibition, most hits filed as inhibitors; Q9NUW8; recombinant TDP1, AlphaScreen DNA substrate cleavage; 350,000 tested, 0.28% active; also: % is scaled to controls: 0 for no effect and ±100 for the full control effect; nearly all actives have a fitted effect of over 40% in size
Target sequence (Q9NUW8 whole entry, looked up): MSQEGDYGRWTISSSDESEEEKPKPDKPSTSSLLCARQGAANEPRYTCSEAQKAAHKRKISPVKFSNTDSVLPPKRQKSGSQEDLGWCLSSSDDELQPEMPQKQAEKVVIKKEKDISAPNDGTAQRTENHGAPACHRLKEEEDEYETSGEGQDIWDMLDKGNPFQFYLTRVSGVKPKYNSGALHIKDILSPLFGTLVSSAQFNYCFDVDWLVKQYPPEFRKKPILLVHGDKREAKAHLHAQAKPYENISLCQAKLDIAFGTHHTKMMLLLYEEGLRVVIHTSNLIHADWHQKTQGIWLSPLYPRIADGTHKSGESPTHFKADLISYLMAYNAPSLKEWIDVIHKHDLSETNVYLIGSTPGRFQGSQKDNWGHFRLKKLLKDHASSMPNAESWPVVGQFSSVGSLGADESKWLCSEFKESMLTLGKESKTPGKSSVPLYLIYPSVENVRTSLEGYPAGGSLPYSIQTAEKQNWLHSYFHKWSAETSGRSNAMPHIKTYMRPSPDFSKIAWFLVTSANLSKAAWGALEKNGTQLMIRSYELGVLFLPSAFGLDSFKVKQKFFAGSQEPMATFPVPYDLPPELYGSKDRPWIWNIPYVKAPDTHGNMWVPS
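Compounds were preincubated with Tdp1 (1 nM final) for 15 min at room temperature before substrate (15 nM final) started a 5 min reaction; beads (10 ug/ml final) were then added for 10 min before AlphaScreen detection.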
Sfp PPTase inh: inhibitors of Bacillus subtilis Sfp phosphopantetheinyl transferase | Potency, µM, for the others: largest response in the series, negative = inhibition, actives largely listed as inhibitors | Biochemical Sfp PPTase activity, qHTS | AID 1490 | Q9F4F7 | 310,000 tested, 3.5% active;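 also: the enzyme is Sfp with the accession as filed and its product quenches rhodamine fluorescence; 0% = enzyme reaction without inhibitor and -100% = no enzyme wells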
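Fluorescence-quenching assay: 15 nM Sfp-PPTase preincubated 15 min at room temperature with compound, then 5 uM rhodamine-CoA and 12.5 uM BHQ-2-labelled YbbR peptide added. Fluorescence (ex 525/em 598 nm) read at start and after 30 min; difference gives rate.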
JMJD2A Tudor: inhibitors of human JMJD2A Tudor domain; AlphaScreen JMJD2A-Tudor / H3K4me3 peptide binding; Potency, µM (doses to about 114 µM), without a hit: top-dose activity change, negative = inhibition, usual class: inhibitors; 390,000 tested, 4.4% active; also: % is scaled to controls: 0 for no effect and ±100 for the full control effect; nearly all actives have a fitted effect of over 50% in size
G9a block: inhibitors of human histone lysine methyltransferase G9a | Potency, µM (top dose mostly 102 µM), inactives show top-dose activity, negative = inhibition, most hits filed as inhibitors | G9a H3K9 monomethylation, AlphaScreen, 2 h | 350,000 tested, 8.8% active | AID 504332 | Q96KQ7; also: % is scaled to controls: 0 for no effect and ±100 for the full control effect; nearly all actives have a fitted effect of over 75% in size
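Enzyme 20 nM + cpd, 15 min RT; add b-H3K9 pep 500 nM / SAM 20 uM; 2 h RT; anti-H3K9me1 Ab 0.5 ug/mL + SA donor / anti-rabbit acceptor beads 20 ug/mL each, 10 min; AlphaScreen read.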
HP1b chromo inh: blocks HP1-beta chromodomain binding to methylated histone tails | P83916 | AlphaScreen HP1-beta / biotin-H3K9me3 peptide binding | Potency, µM (highest dose often 114 µM), inactives show at the highest dose activity change, negative = inhibition, actives largely listed as inhibitors | 390,000 tested, 0.56% active | AID 540317; also: nearly all actives have a fitted effect of over 70% in size
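HP1-beta protein (50 nM final) preincubated 30 min at room temperature with biotinylated H3(1-18)K9me3 peptide (50 nM) in PBS pH 7.4, 0.01% Tween-20, then compound added for 30 min. AlphaScreen streptavidin donor/nickel chelate acceptor beads (10 ug/mL final), 30 min dark, luminescence read.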
* hit, by the source's call; ? = inconclusive; nt = no result given; ! = not confirmed by another sample; [ ] = dose if it differs, or a comment. Calls follow the shape of the dose curve; as a rule, active = well fitted curve in the direction sought with a large enough effect; inconclusive = small, poorly fitted or top-dose-only effect, or another doubt; inactive = no such curve, though single readings can be large; an effect the other way counts as inactive or inconclusive. Potency is read from the fitted curve at half-maximal effect.

SMILES	BAZ2B block	TDP1 block	Sfp PPTase inh	JMJD2A Tudor	G9a block	HP1b chromo inh
C=CCn1c(O)c(N=NC(=S)Nc2ccc(OC)cc2)c2ccccc21	?	11%	-13%	?	28µM*	?
CN(C)S(=O)(=O)c1ccc(/C(O)=C2/C(=O)C(=O)N(CCN3CCCCC3)C2c2cccnc2)cc1 (centres undefined)	nt	nt	nt	-6%[11.4 µM]	nt	47%
Cc1cccc(N2C(=O)CC(Sc3ccccc3C(=O)O)C2=O)c1 (centres undefined)	-3%	3%	56µM*	45µM*	?	38%
CC1(c2ccc(Cl)cc2)CC(C)(C)N(C(=O)c2cccc(F)c2)c2ccccc21 (centres undefined)	-5%	0%[12.3 µM]	nt	0%	20%[59 µM]	69%
COc1ccccc1-n1cc(-c2ccc(C)cc2)[nH]c1=S	?	nt	-6%	?	?	-22%
O=[N+]([O-])c1ccc(N=Nc2c(Cl)cc(O)cc2Cl)cc1	8.9µM*	10%	5%	11µM*	10µM*	13µM*
NCCCNCCCCNCCCN	nt	1%	?	-20%	13µM*!	13%
COc1ccc(-c2ccc(C(C)=O)cc2)cc1[C@H]1[C@@H]2C=CCC[C@@]2(C)C(=O)N1Cc1ccccc1	?	1%	?	-35%	-4%[12.7 µM]	7%
CCCCCSc1nc2c(c(=O)[nH]c(=O)n2C)n1C(C)C	8%	0%	-6%	-8%	40µM*	9%
Cc1cc(Nc2ccccc2Cl)n2nc(-c3ccco3)nc2n1	-5%	-1%	nt	3%	0%[12.7 µM]	33%
CC1(C)O[C@@H](CC(=O)O)[C@]23CO[C@H](C(=O)[C@]4(C)C2CC[C@@]2(C)[C@H](c5ccoc5)OC(=O)C5O[C@]524)[C@@H]13 (some centres undefined)	nt	1%	nt	7%	nt	59%
C[C@@H]1NC(=O)c2cc([N+](=O)[O-])cc(I)c2NCC[C@@H](C(N)=O)NC(=O)[C@H](CC(N)=O)NC1=O	-33%	3%	-1%	-31%	22µM*	23%
NCCCC[C@H](NC(=O)CNC(=O)[C@@H]1CCCN1C(=O)[C@H](Cc1ccc(O)cc1)NC(=O)CN)C(=O)N[C@@H](Cc1ccccc1)C(=O)O	nt	7%	4%	nt	nt	nt
COc1ccccc1-n1cnc2cc(NCc3cccs3)ccc21	45µM*	10%	-11%	45µM*	?	?
COc1ccc2nc(N3CCC(O)CC3)c(C#N)cc2c1	-5%	-8%	-17%	11%	-5%	56%
O=c1cc(CN2CCN(Cc3ccccc3)CC2)c2cc(Cl)ccc2o1	7%	-3%	11%	-21%	45µM*	35%
COc1ccc(-c2nn3c(-c4ccccc4)nnc3s2)cc1	?	2%	?	-22%	?	-1%
N#Cc1ccc(OCC(=O)NC2CCCCCC2)cc1	nt	0%	nt	-1%	nt	11%
CCn1c(C)nc2cc(C(=O)N/N=C/c3cccc(OC)c3O)ccc21	-16%	4%	22%	?	79µM*	-6%
COc1ccc(S(=O)(=O)N2CCN(C/C=C/c3ccccc3)CC2)cc1NC(C)=O	-17%	3%[56.1 µM]	-1%	-26%	nt	22%
CCN(CC)CCNC(=O)c1ccc(NC(=O)COc2ccccc2F)cc1	-12%	1%	11%	-14%	-27%	23%
COCCCNC(=O)/C(C#N)=C/c1cc(C)[nH]c1C	-21%	-2%	18%	-3%	7%	27%
CCOc1cc(C(=O)NN2CCOCC2)cc(OCC)c1OCC	4%	nt	14%	2%	-6%[0.501 µM]	39%
Cc1ccc(NS(=O)(=O)c2ccc3c(c2)CCC(=O)N3)cc1F	nt	1%	nt	-26%	nt	nt
COc1ccccc1NC(=O)/C(C#N)=C/c1cccnc1	-11%	5%[56.1 µM]	9%	8%	-15%	28%
SMILES	BAZ2B block	TDP1 block	Sfp PPTase inh	JMJD2A Tudor	G9a block	HP1b chromo inh
COc1ccc(OC)c(NC(=O)CSc2nnc(Cc3cccn3C)n2-c2ccc(F)cc2)c1	50µM*	12%	-8%	-35%	?	1%
O=C(CS(=O)(=O)c1ccccc1)Nc1nnc(C(F)(F)F)s1	1%	8%	8%	7%	?	24%
COc1cc(C(=O)O)nc2ccc([N+](=O)[O-])cc12	50µM*	4%	10µM*	-17%[11.4 µM]	18µM*	23%
Cc1cc(Nc2ccccc2)nc(NCc2ccccc2)n1	-13%	0%	25µM*	-25%	3%[59 µM]	3%
CC[C@H](C)/C=C/C1=CC2=C(Cl)C(=O)[C@@]3(C)OC(=O)C(C(=O)[C@H](C)[C@@H](C)O)=C3C2=CO1	nt	nt	nt	56µM*	nt	?
O=C1C(Nc2ccccc2)=C/C(=N/S(=O)(=O)c2cccs2)c2ccccc21	2.8µM*	12%	?	4µM*	8.9µM*	11µM*
CCCCCCn1c(=O)[nH]c2nc3cc(N)ccc3nc2c1=O	1%	-5%	?	12%	40µM*	59%
CCOc1cccc(/C=N/NS(=O)(=O)c2ccc(C)c([N+](=O)[O-])c2)c1O	nt	5%	56µM*	-26%	?	17%
CCC(C)(C)NC(=O)C(c1ccc(C)cc1)N(CCN1CCOCC1)C(=O)CNC(=O)c1cccs1 (centres undefined)	-13%	6%	1%	?	nt	-7%
O=C(O)c1cc(=O)c2cc(Cl)ccc2[nH]1	nt	3%	-6%	nt	nt	nt
C=CCc1ccccc1OCC(O)CN1CCN(CCN2C(=O)c3cccc4cccc(c34)C2=O)CC1 (centres undefined)	?	3%	5.6µM*	?	40µM*	?
Cc1ccc(C)c(Cn2nnc3c(=O)[nH]c(C4CCCN(C(=O)c5ccco5)C4)nc32)c1 (centres undefined)	-21%	nt	-6%	-24%	2%	-10%
Cc1nc(C(F)(F)F)c(C(=O)N=CN(C)C)s1	-13%	-3%	25%	-15%	25%[12.7 µM]	42%
COc1cc(NC(=O)c2noc3c2CCC3)c(OC)cc1Cl	50µM*	9%	?	45µM*	?	?
CCOc1ccccc1NC(=O)COC(=O)c1c[nH]c2ccccc12	6%	0%	nt	-6%	50µM*	6%
CC[n+]1ccc(/C=C/c2ccc(N(C)C)cc2)c2ccccc21	10µM*	6%	?	22µM*	nt	18µM*
CCOC(=O)CSC1=NC(=O)/C(=C/c2ccc(OC)cc2)S1	-7%	-2%	18µM*	-21%	7.1µM*	16%

Bioassay records as filed in PubChem.
